Source: PubChem (several laboratories)
Exocytosis inh = lytic granule exocytosis inhibition | 360,000 tested, 0.66% active | inhibition, % at 10 µM | TALL-104 LAMP-1 surface exposure, flow cytometry; cells stimulated with thapsigargin and PMA;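 active = inhibition above about 55%, limit read from the data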
Beta2AR agonist = agonists of human beta-2 adrenergic receptor inducing internalization; P07550; Am2.2-beta2AR cells, FAP receptor internalization, flow cytometry; response, % (test concentration not listed); 340,000 tested, 0.43% active; AID 504454;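 active = response above a set limit, near 3 SD of response in nonfluorescent compounds, cut at about 42% in these data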
NTR1 agonist = NTR1 (human) agonism; P30989; NTR1-U2OS beta-arrestin-GFP spot imaging, agonist mode; activation, % at 20 µM; 330,000 tested, 0.17% active; AID 493036;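 active = activation at or above 40% of the spot to cytoplasm intensity ratio, with at least 20 cells analyzed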;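 note: 0% = DMSO without peptide and 100% = 100 nM NTR1 peptide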
ABHD5-PLIN5 inh = blocks binding of human ABHD5 to perilipin-5; Q00G26+Q8WTS1; Split G. princeps luciferase complementation, luminescence, 4 h; inhibition, % at 4 µM; 360,000 tested, 0.78% active; AID 602281;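 active = inhibition above the mean inhibition across every tested compound plus 3 SD, cut at about 22% in these data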;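 note: 0% = DMSO only wells and the 100% control is not disclosed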
HTR2A ag = activates the mouse 5-HT2A serotonin receptor. P35363. CHO-K1 mHTR2A beta-arrestin complementation, luminescence; percent of 30 µM serotonin response. activation, % at 7.6 µM. 360,000 tested, 0.66% active;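 active = activation above a run cutoff, the mean activation of all tested compounds plus 3 SD, cut at about 14% in these data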;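 note: 0% = plate median of compound wells and 100% = 30 µM serotonin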
ABHD5 PLIN5 conf = ABHD5-PLIN5 interaction inhibition, confirmed; shares compounds with ABHD5-PLIN5 inh; inhibition, % at 4 µM; biochemical ABHD5-PLIN5 interaction, luminescence; 2,200 tested, 67% active; in the data active = inhibition above about 23%;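 note: 0% = DMSO vehicle wells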
HNF4 counter = counter-screen for ABHD5-PLIN5 inhibitors: HNF4 split-luciferase | shares compounds with ABHD5-PLIN5 inh | HNF4 dimerization, luminescence, biochemical | inhibition, % at 4 µM | 2,200 tested, 77% active | AID 651674;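 active = mean inhibition across replicate wells exceeding the computed hit threshold, cut at about 13% in these data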;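 note: light from luciferase halves that rejoin when HNF4 fusion proteins dimerize; 0% = DMSO only wells and the 100% control is not given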
Target sequence (P41235 whole entry, looked up, the tested form may be a part): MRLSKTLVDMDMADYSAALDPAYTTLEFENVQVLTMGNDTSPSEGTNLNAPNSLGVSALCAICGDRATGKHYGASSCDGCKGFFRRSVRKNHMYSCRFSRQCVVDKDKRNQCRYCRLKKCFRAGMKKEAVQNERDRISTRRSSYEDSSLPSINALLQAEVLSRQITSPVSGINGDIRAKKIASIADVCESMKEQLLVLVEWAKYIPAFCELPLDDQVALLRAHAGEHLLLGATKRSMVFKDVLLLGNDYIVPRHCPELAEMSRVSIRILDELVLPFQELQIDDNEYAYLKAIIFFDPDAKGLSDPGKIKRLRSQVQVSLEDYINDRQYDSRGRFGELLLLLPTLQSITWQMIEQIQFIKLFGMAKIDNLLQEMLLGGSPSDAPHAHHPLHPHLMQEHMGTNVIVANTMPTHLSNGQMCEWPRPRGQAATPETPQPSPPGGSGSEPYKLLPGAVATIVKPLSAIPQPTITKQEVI
* marks the source's active call; other numbers are inactive results; / = no result given. This is a sample that favours compounds with a hit; in the whole collection about 2.3% have one here.

SMILES	Exocytosis inh	Beta2AR agonist	NTR1 agonist	ABHD5-PLIN5 inh	HTR2A ag	ABHD5 PLIN5 conf	HNF4 counter
O=C(CSc1n[nH]c(C2CCCC2)n1)NC1CCCC1	1.6	-1.3	3.0	0.9	9.8	/	/
O=C1COc2ccc(C(=O)/C=C/c3ccccc3)cc2N1	-3.4	2.5	8.1	47.4*	-2.9	76.9*	62.2*
O=c1[nH]c(Sc2ccc([N+](=O)[O-])cc2[N+](=O)[O-])nc2ccccc12	90.3*	4.1	13.6	40.5*	-2.3	40.6*	33.5*
Clc1nssc1=Nc1ccc(Br)cc1	59.0*	5.0	/	23.6*	5.5	22.5*	70.6*
CCOC(=O)C(=CN(CCc1ccccc1)CC(=O)OC)C(=O)OCC	-2.8	1.9	3.0	0.8	-0.2	/	/
O=C(NCCC(=O)N1CCN(Cc2c(F)cccc2Cl)CC1)c1ccc(Cl)cc1	-10.5	-27.2	1.1	10.3	-3.0	/	/
CN(C)c1ccc(C=c2c3cc([N+](=O)[O-])ccc3n3c2cc(-c2ccccc2)[n+]3C)cc1	19.6	23.6	/	25.9*	-8.3	100.8*	47.7*
Cc1ccccc1/[N+]([O-])=C/c1cccs1	-3.2	-1.5	1.5	0.3	7.1	/	/
Cc1ccc(S(=O)(=O)NCCCN2CCCC2)cc1	-6.1	-5.2	0.4	-3.4	-3.8	/	/
O=C(O)c1cc(S(=O)(=O)N2CCN(C(c3ccccc3)c3ccccc3)CC2)ccc1Cl	-0.5	-1.2	0.7	3.1	6.1	/	/
O=C(CCS(=O)(=O)c1ccccc1)NCCS(=O)(=O)c1ccccc1	-0.6	-9.5	0.5	3.0	-0.1	/	/
CC/C(C)=N/Nc1nc(-c2cc3cccc(OC)c3oc2=O)cs1	-1.6	2.8	2.2	-6.5	3.5	/	/
Cc1c(Cl)cccc1NC(CC(=O)c1ccccc1)C(=O)O (configuration not stated)	5.7	0.6	-1.3	83.7*	-4.7	57.2*	107.8*
C=CCn1c(O)c(C2=c3ccccc3=NC2=O)c2ccccc21	62.1*	-1.9	30.9	89.9*	-9.6	85.2*	107.5*
O=C(C#Cc1ccccc1)c1ccccc1	7.3	/	/	25.1*	5.4	78.4*	107.3*
Cc1noc(C)c1S(=O)(=O)N1CCCC(C(=O)N2CCN(C3CCCCC3)CC2)C1 (configuration not stated)	-3.1	-1.4	-2.7	-7.0	-0.1	/	/
CCCC1=NN(C(=O)C(=O)Nc2ccc(Br)cc2)C(O)(C(F)(F)F)C1 (configuration not stated)	-0.9	1.7	1.4	23.3*	-8.5	37.5*	41.6*
CC(C)(C)OC(=O)NCc1ccc(CNC(=O)c2nc[nH]c2C(=O)NCc2ccccc2)cc1	-10.7	7.3	9.1	-5.7	-1.7	/	/
O=S(=O)(c1ccccc1)c1nnn2c1nc(NC1CCN(Cc3ccccc3)CC1)c1ccccc12	26.6	0.5	7.8	-0.7	-11.5	/	/
O=C(COC(=O)Cc1ccc(F)cc1)NC(=O)NC1CCCC1	-2.7	6.4	-2.8	-1.9	-5.2	/	/
CC(=O)c1cccc(NC(=O)/C(=C\c2ccco2)NC(=O)c2cccs2)c1	0.1	-6.7	-1.9	6.3	4.2	/	/
COc1ccc(S(=O)(=O)N(C(C)=O)c2ccc3oc(=O)sc3c2)cc1	-2.8	-0.6	0.7	28.7*	10.4	-54.9	16.4*
O=C(/C=C/c1ccccc1Cl)c1ccccc(=O)c1O	1.1	-4.0	/	33.4*	-4.8	59.2*	43.5*
O=c1cc(O)c2ccccc2n1Cc1ccccc1F	-0.5	9.1	1.2	-0.2	2.6	/	/
CCOc1cccc2cc(-c3nnc(NCc4ccco4)s3)c(=O)oc12	-4.3	22.4	-0.6	48.2*	0.9	28.7*	35.0*
SMILES	Exocytosis inh	Beta2AR agonist	NTR1 agonist	ABHD5-PLIN5 inh	HTR2A ag	ABHD5 PLIN5 conf	HNF4 counter
CC(=O)/C(=C/c1ccccc1)C(=O)Nc1ccccc1C	3.6	43.4*	2.1	39.0*	0.8	86.4*	71.2*
O=c1c2cc(C(F)(F)F)ccc2sn1-c1ccccc1	31.2	/	/	-16.3	1.2	/	/
O=C(CN(c1ccc(F)cc1)S(=O)(=O)c1ccccc1)N1CCOCC1	0.3	0.9	-0.6	7.2	3.7	/	/
CN(C)c1ccc(N=Nc2nc3ccccc3n2C)cc1	7.2	0.1	3.6	34.4*	-9.0	26.5*	46.4*
Cc1ccc(C(=O)/C=C/c2ccc(F)cc2)o1	-3.5	9.8	-0.1	42.1*	-0.3	62.0*	46.8*
CC(=O)c1ccc(N2CCN(CC(=O)NCc3ccccc3)CC2)cc1	2.3	1.2	-1.0	-7.3	-2.7	/	/
Cc1ccc(C)c(C(C)NC(=S)NCc2ccc(F)cc2)c1 (configuration not stated)	-3.7	13.3	4.8	2.1	-6.2	/	/
COC1Cc2ccccc2N(C(N)=O)c2ccccc21 (configuration not stated)	-9.6	-4.4	-0.1	4.7	8.6	/	/
C=CCc1cc(/C=C/c2nc(O)c([N+](=O)[O-])c(=O)[nH]2)cc(OC)c1O	1.0	-2.7	-0.4	26.7*	2.1	42.2*	32.4*
Cc1ccccc1CCN(CC(=O)NCc1ccc(F)cc1)C(=O)c1csnn1	-4.1	14.7	-1.5	2.5	5.7	/	/
COc1ccc(CNC(=O)C2CCN(S(=O)(=O)c3ccc(Br)s3)CC2)cc1	51.6	7.1	-0.4	-7.4	5.5	/	/
Cc1sc(NC(=S)NC(=O)C2CCCCC2)c(C(N)=O)c1C	1.3	19.4	6.1	3.1	-0.5	/	/
O=C1C=CC(O)C2(CO)OC12 (configuration not stated)	0.4	/	/	67.2*	4.6	90.6*	91.0*
O=C(/C=C/c1cccnc1)/C=C/c1cccnc1	8.3	67.5*	/	94.9*	2.9	102.2*	108.0*
COCCNC(=O)c1cc(-c2ccccc2)sc1N	12.9	/	/	27.9*	2.2	0.9	-0.7
CN1CCN(C2OC(=O)c3ccccc32)CC1 (configuration not stated)	0.6	-3.7	-0.9	-2.9	-0.2	/	/
CC(=O)Nc1cccc(-c2cc(NC(C)=O)c3ncc(-c4cccc(C(F)(F)F)c4)n3c2)c1	17.2	/	/	1.4	3.9	/	/
CCOC(=O)c1ccc(Nc2ncnc3nc[nH]c23)cc1	-3.2	-7.2	-2.2	-5.7	-4.5	/	/
COc1ccc(Cl)cc1C(=O)Nn1c(C)nc2ccccc2c1=O	5.4	-17.2	1.9	8.5	1.1	/	/
Cc1ccc(NC2C(=O)NC(=O)NC2=O)cc1	1.0	6.7	/	44.0*	7.9	9.9	14.7*
O=C(NCc1ccccc1)C(c1cccc2ccccc12)n1c(=O)c(-c2ccco2)nc2ccccc21 (configuration not stated)	-0.9	/	/	58.5*	-0.5	96.9*	33.6*
CCOc1ccccc1/C=C/c1nc2ccccc2[nH]c1=O	7.8	6.4	1.1	26.9*	0.4	50.0*	46.4*
